Reference: PubChem BioAssay (EPA / NIEHS)
Several values for one entry are separate records, joined by “and”; a condition that tells them apart may be missing. Equal entries are not always repeated. A structure can be active in one record and inactive in another. Activity calls are given as the source filed them. Rule for the calls: active = hit-call score of the fitted dose curve at least 0.9, where 1 is the maximum; inactive = score below 0.9.

What was measured:
[1] = read-out: Tissue plasminogen activator (tPA), PLAT (gene 5327); assay: BSK_BE3C_tPA: BioMAP Diversity Plus: BE3C Assay for Tissue plasminogen activator (tPA) Biomarker Activity (AID 2283041); details: primary human bronchial epithelial cells; actives raise or lower the signal
In short: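 Primary human lung bronchial epithelial cultures receive test chemical; after 24 h, tPA is quantified by ELISA, and gain or loss of signal is fitted bidirectionally relative to DMSO baseline.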

[2] = read-out: Interleukin-8 (IL8), CXCL8 (gene 3576); assay: BSK_CASM3C_IL8: BioMAP Diversity Plus: CASM3C Assay for Interleukin-8 (IL8) Biomarker Activity (AID 2283042); details: primary human coronary artery smooth muscle cells; actives raise or lower the signal;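 note: IL-8 protein level quantified by ELISA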
[3] = read-out: Human Leukocyte Antigen - DR isotype (HLADR), HLA-DRA (gene 3122); assay: BSK_CASM3C_HLADR: BioMAP Diversity Plus: CASM3C Assay for Human Leukocyte Antigen - DR isotype (HLADR) Biomarker Activity (AID 2283043); details: primary human coronary artery smooth muscle cells; actives raise or lower the signal;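 note: cell-surface HLA-DR protein level quantified by ELISA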
[4] = read-out: Macrophage colony-stimulating factor (MCSF), CSF1 (gene 1435); assay: BSK_CASM3C_MCSF: BioMAP Diversity Plus: CASM3C Assay for Macrophage colony-stimulating factor (MCSF) Biomarker Activity (AID 2283044); details: primary human coronary artery smooth muscle cells; actives raise or lower the signal;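 note: M-CSF protein amount quantified by ELISA after 24 h exposure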
[5] = read-out: Low-density lipoprotein receptor (LDLR), LDLR (gene 3949); assay: BSK_CASM3C_LDLR: BioMAP Diversity Plus: CASM3C Assay for Low-density lipoprotein receptor (LDLR) Biomarker Activity (AID 2283045); details: primary human coronary artery smooth muscle cells; actives raise or lower the signal;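 note: LDLR protein level on the cell surface quantified by ELISA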
[6] = read-out: Monocyte Chemoattractant Protein-1 (MCP1), CCL2 (gene 6347); assay: BSK_CASM3C_MCP1: BioMAP Diversity Plus: CASM3C Assay for Monocyte Chemoattractant Protein-1 (MCP1) Biomarker Activity (AID 2283046); details: primary human coronary artery smooth muscle cells; actives raise or lower the signal;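 note: MCP-1 level quantified by ELISA 24 h after dosing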
[7] = BSK_CASM3C_Proliferation: Cell Proliferation Assessment in the BioMAP Diversity Plus: CASM3C Assay (AID 2283047); details: primary human coronary artery smooth muscle cells;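 note: sulforhodamine B total protein stain as relative cell number at 560 nm; sub-confluent cells exposed 48 h before staining; fitted both ways against DMSO so gain or loss of cell number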
[8] = read-out: Monokine induced gamma interferon (MIG), CXCL9 (gene 4283); assay: BSK_CASM3C_MIG: BioMAP Diversity Plus: CASM3C Assay for Monokine induced gamma interferon (MIG) Biomarker Activity (AID 2283048); details: primary human coronary artery smooth muscle cells; actives raise or lower the signal;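 note: MIG protein level measured by ELISA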
[9] = read-out: serum amyloid A (SAA), SAA1 (gene 6288); assay: BSK_CASM3C_SAA: BioMAP Diversity Plus: CASM3C Assay for serum amyloid A (SAA) Biomarker Activity (AID 2283049); details: primary human coronary artery smooth muscle cells; actives raise or lower the signal;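 note: SAA protein level quantified by ELISA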
[10] = BSK_CASM3C_SRB: Viability Assessment in the BioMAP Diversity Plus: CASM3C Assay (AID 2283050); details: primary human coronary artery smooth muscle cells;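 note: total protein by SRB staining as cytotoxicity measure in parallel cultures; cells exposed to compound for 24 h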
[11] = read-out: Thrombomodulin, THBD (gene 7056); assay: BSK_CASM3C_Thrombomodulin: BioMAP Diversity Plus: CASM3C Assay for Thrombomodulin Biomarker Activity (AID 2283051); details: primary human coronary artery smooth muscle cells; actives raise or lower the signal;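 note: thrombomodulin protein level measured by ELISA 24 h after dosing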
[12] = read-out: Tissue Factor, F3 (gene 2152); assay: BSK_CASM3C_TissueFactor: BioMAP Diversity Plus: CASM3C Assay for Tissue Factor Biomarker Activity (AID 2283052); details: primary human coronary artery smooth muscle cells; actives raise or lower the signal;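 note: cell surface tissue factor protein level read by ELISA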
[13] = read-out: Interferon-gamma inducible Protein 10 (IP10), CXCL10 (gene 3627); assay: BSK_hDFCGF_IP10: BioMAP Diversity Plus: hDFCGF Assay for Interferon-gamma inducible Protein 10 (IP10) Biomarker Activity (AID 2283053); details: primary human foreskin fibroblasts; actives raise or lower the signal
In short: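 Primary foreskin fibroblasts, human; 24 h compound exposure; IP-10 by ELISA; bidirectional fit vs DMSO.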

[14] = read-out: Urokinase-type plasminogen activator receptor (uPAR), PLAUR (gene 5329); assay: BSK_CASM3C_uPAR: BioMAP Diversity Plus: CASM3C Assay for Urokinase-type plasminogen activator receptor (uPAR) Biomarker Activity (AID 2283054); details: primary human coronary artery smooth muscle cells; actives raise or lower the signal;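 note: cell-surface uPAR protein level quantified by ELISA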
[15] = read-out: Vascular cell adhesion molecule 1 (VCAM1), VCAM1 (gene 7412); assay: BSK_CASM3C_VCAM1: BioMAP Diversity Plus: CASM3C Assay for Vascular cell adhesion molecule 1 (VCAM1) Biomarker Activity (AID 2283055); details: primary human coronary artery smooth muscle cells; actives raise or lower the signal;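 note: VCAM-1 protein level quantified by ELISA on the cells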
[16] = read-out: Collagen III, COL3A1 (gene 1281); assay: BSK_hDFCGF_CollagenIII: BioMAP Diversity Plus: hDFCGF Assay for Collagen III Biomarker Activity (AID 2283056); details: primary human foreskin fibroblasts; actives raise or lower the signal
In short: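 Response relative to DMSO, fitted in both directions, reflects ELISA-measured collagen III in human primary skin fibroblasts 24 h after compound addition.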

[17] = read-out: Interleukin-8 (IL8), CXCL8 (gene 3576); assay: BSK_hDFCGF_IL8: BioMAP Diversity Plus: hDFCGF Assay for Interleukin-8 (IL8) Biomarker Activity (AID 2283058); details: primary human foreskin fibroblasts; actives raise or lower the signal
In short: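 Fibroblast monolayers (human foreskin, hDFCGF) received test chemical for 24 h before ELISA detection of IL-8; either increases or decreases relative to DMSO count as activity.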

[18] = BSK_hDFCGF_Proliferation: Cell Proliferation Assessment in the BioMAP Diversity Plus: hDFCGF Assay (AID 2283059); details: primary human foreskin fibroblasts;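 note: curves fitted for both rise and fall of signal versus DMSO baseline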
In short: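 Steps: dose primary human dermal fibroblasts (foreskin); […] fix in 10% TCA; stain with 0.1% SRB; read 560 nm; fit gain or loss of signal against DMSO.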

[19] = read-out: Macrophage colony-stimulating factor (MCSF), CSF1 (gene 1435); assay: BSK_hDFCGF_MCSF: BioMAP Diversity Plus: hDFCGF Assay for Macrophage colony-stimulating factor (MCSF) Biomarker Activity (AID 2283060); details: primary human foreskin fibroblasts; actives raise or lower the signal
In short: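 fibroblasts (human foreskin, primary), 24 h post-dose; M-CSF by ELISA; bidirectional fit, DMSO = baseline.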

[20] = read-out: Epidermal growth factor receptor (EGFR), EGFR (gene 1956); assay: BSK_hDFCGF_EGFR: BioMAP Diversity Plus: hDFCGF Assay for Epidermal growth factor receptor (EGFR) Biomarker Activity (AID 2283057); details: primary human foreskin fibroblasts; actives raise or lower the signal
In short: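 hDFCGF system, primary human foreskin fibroblasts; compound 24 h; EGFR measured by ELISA; DMSO = negative control/baseline; bidirectional fitting.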

Measured: AC50

C=CC(=O)OCCC(F)(F)C(F)(F)C(F)(F)C(F)(F)C(F)(F)C(F)(F)C(F)(F)C(F)(F)F
inactive: [1] | [2] | [3] | [4] | [5] | [6] | [7] | [8] | [9] | [10] | [11] | [12] | [13] | [14] | [15] | [16] | [17] | [18] | [19]
active: [18] 30 µM

O=C(O)C(F)(F)OC(F)(F)C(F)(F)OC(F)(F)C(F)(F)OC(F)(F)C(F)(F)C(F)(F)C(F)(F)F
inactive: [2] | [3] | [4] | [6] | [8] | [9] | [11] | [12] | [14]
active: [1] 4.98 µM and 4.8 µM | [4] 48.1 µM | [5] 46.1 µM and 55.2 µM | [7] 51.1 µM and 56.6 µM | [9] 43.5 µM | [10] 55.1 µM and 45.3 µM | [13] 10.1 µM and 9.36 µM | [15] 24.8 µM and 30 µM | [16] 10.9 µM and 9.27 µM | [18] 7.93 µM and 8.07 µM | [19] 11.6 µM and 10.5 µM

O=C(CCCN1CCC(O)(c2ccc(Cl)cc2)CC1)c1ccc(F)cc1
inactive: [1] | [2] | [3] | [4] | [6] | [8] | [9] | [10] | [11] | [12] | [13] | [14] | [15] | [16] | [20] | [19]
active: [5] 9.2 µM | [7] 20 µM | [18] 4.55 µM

C=COC(=O)C(C)(C)CCCCCC
active: [1] 20 µM | [3] 35.9 µM | [4] 32 µM | [6] 20 µM | [7] 37.8 µM | [8] 32.6 µM | [10] 31.9 µM | [12] 20 µM | [13] 35 µM | [14] 20 µM | [15] 33.2 µM | [16] 31.2 µM | [17] 31 µM | [18] 31.7 µM | [19] 35 µM
inactive: [2] | [5] | [9] | [11]

O=C(CC(=O)C(F)(F)C(F)(F)C(F)(F)F)c1cccs1
inactive: [2] | [11] | [12] | [13] | [16] | [17] | [19]
active: [1] 22.3 µM and 20.7 µM | [3] 47.3 µM and 50.5 µM | [4] 45.2 µM and 48.9 µM | [5] 40.2 µM and 32.8 µM | [6] 45.5 µM and 45.9 µM | [7] 30 µM and 24.6 µM | [8] 42 µM and 50.2 µM | [9] 41.2 µM and 43.4 µM | [10] 45.6 µM and 44.6 µM | [11] 54.4 µM | [14] 51.8 µM and 50.9 µM | [15] 40.6 µM and 38.2 µM | [18] 4.23 µM and 4.92 µM

CCC(C)c1ccccc1O (centres undefined)
inactive: [1] | [2] | [3] | [4] | [5] | [6] | [7] | [8] | [9] | [10] | [11] | [12] | [13] | [14] | [15] | [16] | [20] | [17] | [18] | [19]

CCCCc1oc2ccccc2c1C(=O)c1cc(I)c(OCCN(CC)CC)c(I)c1
active: [1] 9.06 µM | [2] 23.9 µM | [3] 5.94 µM | [4] 22 µM | [5] 27.2 µM | [6] 25.1 µM | [7] 8.1 µM | [8] 24 µM | [9] 12.4 µM | [10] 18.9 µM | [11] 27.9 µM | [12] 24 µM | [13] 8.78 µM | [14] 13.7 µM | [15] 25.3 µM | [16] 7.23 µM | [17] 10.3 µM | [18] 3.97 µM | [19] 6.99 µM

C=CC(C)(CCC=C(C)C)OC(C)=O (centres undefined)
active: [1] 26.3 µM | [3] 32 µM | [4] 35.8 µM | [6] 26.6 µM | [7] 30.6 µM | [9] 28.7 µM | [10] 32.6 µM | [14] 20 µM | [15] 34.6 µM | [18] 24.7 µM
inactive: [2] | [5] | [8] | [11] | [12] | [13] | [16] | [19]

Cc1cccc2c1ccc1ccccc12
inactive: [1] | [2] | [3] | [4] | [5] | [6] | [7] | [8] | [9] | [10] | [11] | [12] | [13] | [14] | [15] | [16] | [18] | [19]

CC(=O)Nc1ccc(O)cc1
inactive: [1] | [2] | [3] | [4] | [5] | [6] | [7] | [8] | [9] | [10] | [11] | [12] | [13] | [14] | [15] | [16] | [18] | [19]

CCCCCCCCCCCC
inactive: [1] | [2] | [3] | [4] | [5] | [6] | [7] | [8] | [9] | [10] | [11] | [12] | [14] | [15]
active: [13] 8.64 µM and 6.71 µM | [16] 9.2 µM and 5.67 µM | [18] 11.6 µM and 11.5 µM | [19] 9.32 µM and 10.2 µM
